From PubChem BioAssay (EPA / NIEHS)
Inconclusive results are not listed. Calls of active or inactive are those of the source. How the source made its calls, unless noted: active means hit-call score of the fitted dose curve at least 0.9, where 1 is the maximum; inactive means score below 0.9.

Legend:
[1] = molecular target: Paired box protein Pax-6 (Homo sapiens) (UniProt P26367); assay: ATG_Pax6_CIS: Attagene CIS-FACTORIAL HepG2 Assay for human Paired Box 6 (PAX6) (AID 2282956); settings: HepG2 CIS-FACTORIAL PAX6 reporter transcription, RNA readout; actives raise or lower the signal
Paired box protein Pax-6 (Homo sapiens), sequence (P26367 whole entry, looked up): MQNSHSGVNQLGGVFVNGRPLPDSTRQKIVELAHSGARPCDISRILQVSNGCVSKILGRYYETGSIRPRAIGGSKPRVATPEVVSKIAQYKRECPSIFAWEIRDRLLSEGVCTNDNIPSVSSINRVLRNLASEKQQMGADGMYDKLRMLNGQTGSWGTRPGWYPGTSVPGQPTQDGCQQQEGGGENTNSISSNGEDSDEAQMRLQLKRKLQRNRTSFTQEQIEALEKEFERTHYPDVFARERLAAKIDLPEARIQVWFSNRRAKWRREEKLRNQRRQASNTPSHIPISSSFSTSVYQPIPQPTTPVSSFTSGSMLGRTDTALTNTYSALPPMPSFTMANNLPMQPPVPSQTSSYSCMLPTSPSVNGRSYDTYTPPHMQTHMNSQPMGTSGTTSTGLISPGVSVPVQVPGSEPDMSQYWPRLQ
How it was run: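 Values derive from bidirectional curve fitting of reporter mRNA signal relative to DMSO. HepG2 cells bearing transfected cis-regulated MRTUs were exposed for 24 h; transcripts were read by RT-PCR and capillary electrophoresis.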

[2] = ATG_PXRE_CIS: Attagene CIS-FACTORIAL HepG2 Assay for human Pregnane X Receptor Element (PXRE) (AID 2282957); settings: HepG2 Attagene CIS-FACTORIAL PXRE reporter, mRNA; actives raise or lower the signal
How it was run: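 Read-out: fluorescence of reporter-specific RT-PCR products resolved by capillary electrophoresis, fitted bidirectionally relative to DMSO. Human HepG2 liver cells carried transfected cis-promoter reporter units and were exposed to chemicals for 24 h.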

[3] = ATG_RORE_CIS: Attagene CIS-FACTORIAL HepG2 Assay for human RAR-related Orphan Receptor Element (RORE) (AID 2282959); settings: HepG2 Attagene cis-factorial RORE reporter, mRNA; actives raise or lower the signal
How it was run: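 Cells were HepG2 carrying transfected cis-regulated reporter constructs, dosed for 24 hours. Total RNA was reverse-transcribed and reporter cDNA amplified, fluorescently labeled and sized by capillary electrophoresis. Activity was fitted bidirectionally relative to DMSO.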

[4] = ATG_Sox_CIS: Attagene CIS-FACTORIAL HepG2 Assay for human SRY-box transcription factor (SOX) (AID 2282960); settings: HepG2 Attagene cis-factorial SOX reporter, mRNA; actives raise or lower the signal
How it was run: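 Transient MRTU transfection of HepG2; 24 h compound incubation; TriZol RNA, oligo(dT) RT, PCR, 6-FAM primer extension, HpaI cut, CE. Bidirectional fit, DMSO = baseline.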

[5] = molecular target: Transcription factor Sp1 (Homo sapiens) (UniProt P08047); assay: ATG_Sp1_CIS: Attagene CIS-FACTORIAL HepG2 Assay for human Specificity Protein 1 (Sp1) (AID 2282961); settings: HepG2 Sp1 cis-reporter transcription, actives raise or lower the signal
Transcription factor Sp1 (Homo sapiens), sequence (P08047 whole entry, looked up): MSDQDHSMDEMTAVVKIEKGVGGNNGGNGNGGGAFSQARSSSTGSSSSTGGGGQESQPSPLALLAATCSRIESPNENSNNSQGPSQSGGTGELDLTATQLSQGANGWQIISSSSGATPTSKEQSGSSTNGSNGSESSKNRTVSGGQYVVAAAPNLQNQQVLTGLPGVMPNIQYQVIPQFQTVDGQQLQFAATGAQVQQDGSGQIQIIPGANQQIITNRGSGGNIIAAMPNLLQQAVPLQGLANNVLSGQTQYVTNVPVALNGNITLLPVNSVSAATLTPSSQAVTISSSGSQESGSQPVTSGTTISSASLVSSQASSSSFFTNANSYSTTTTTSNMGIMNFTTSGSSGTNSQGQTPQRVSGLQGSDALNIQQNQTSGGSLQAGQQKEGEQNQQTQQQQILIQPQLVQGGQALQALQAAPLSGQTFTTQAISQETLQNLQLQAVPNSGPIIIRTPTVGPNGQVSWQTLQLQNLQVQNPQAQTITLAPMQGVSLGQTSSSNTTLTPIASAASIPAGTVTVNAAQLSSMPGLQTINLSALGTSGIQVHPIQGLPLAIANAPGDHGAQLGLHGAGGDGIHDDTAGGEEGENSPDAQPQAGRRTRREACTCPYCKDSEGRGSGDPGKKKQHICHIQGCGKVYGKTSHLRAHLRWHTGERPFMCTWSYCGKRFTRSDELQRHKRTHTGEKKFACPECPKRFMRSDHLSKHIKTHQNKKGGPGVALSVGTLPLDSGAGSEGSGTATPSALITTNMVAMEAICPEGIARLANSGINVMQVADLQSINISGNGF
How it was run: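 Endogenous Sp1 activity was gauged in human liver HepG2 cells bearing transfected reporter units under a cis-regulating promoter. After 24 h dosing, reporter mRNA was quantified by RT-PCR with capillary electrophoresis, and activity fitted bidirectionally versus DMSO.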

[6] = molecular target: Signal transducer and activator of transcription 3 (Homo sapiens) (UniProt P40763); assay: ATG_STAT3_CIS: Attagene CIS-FACTORIAL HepG2 Assay for human Signal Transducer and Activator of Transcription 3 (STAT3) (AID 2282963); settings: HepG2, Attagene cis-factorial STAT3 reporter transcription; actives raise or lower the signal
Signal transducer and activator of transcription 3 (Homo sapiens), sequence (P40763 whole entry, looked up): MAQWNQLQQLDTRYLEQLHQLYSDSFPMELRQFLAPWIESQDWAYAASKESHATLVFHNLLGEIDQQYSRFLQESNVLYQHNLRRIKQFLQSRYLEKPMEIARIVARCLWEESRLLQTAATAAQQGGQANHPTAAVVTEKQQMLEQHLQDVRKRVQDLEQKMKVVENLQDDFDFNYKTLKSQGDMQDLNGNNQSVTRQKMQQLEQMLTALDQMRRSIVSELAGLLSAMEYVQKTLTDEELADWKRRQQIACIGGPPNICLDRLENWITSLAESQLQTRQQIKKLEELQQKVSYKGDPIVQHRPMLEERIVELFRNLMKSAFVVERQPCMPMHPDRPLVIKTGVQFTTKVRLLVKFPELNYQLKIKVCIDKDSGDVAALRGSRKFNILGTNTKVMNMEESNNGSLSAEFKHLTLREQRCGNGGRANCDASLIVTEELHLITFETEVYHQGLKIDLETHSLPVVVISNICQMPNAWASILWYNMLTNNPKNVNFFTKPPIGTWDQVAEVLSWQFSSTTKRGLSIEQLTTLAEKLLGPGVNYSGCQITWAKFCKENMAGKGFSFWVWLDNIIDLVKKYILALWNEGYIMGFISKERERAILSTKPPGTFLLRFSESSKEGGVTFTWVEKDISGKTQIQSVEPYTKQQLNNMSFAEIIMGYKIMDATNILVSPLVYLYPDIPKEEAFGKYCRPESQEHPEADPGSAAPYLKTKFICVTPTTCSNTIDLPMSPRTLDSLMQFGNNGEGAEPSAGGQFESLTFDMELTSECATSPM
How it was run: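 Cis-factorial format: endogenous transcription factors in HepG2 drive transfected reporter units. After 24 h treatment, reporter RNA was reverse-transcribed, amplified, FAM-labelled and HpaI-digested before CE analysis; activity scored in both directions against DMSO.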

[7] = ATG_TA_CIS: Attagene CIS-FACTORIAL HepG2 Assay for human TA Basal Promoter (AID 2282964); settings: HepG2 Attagene CIS-factorial TA basal promoter reporter; actives raise or lower the signal
How it was run: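 HepG2 cells transiently transfected with multiplexed cis-promoter reporter units, dosed 24 h. Reporter mRNA measured by RT-PCR, 6-FAM labelling, HpaI digestion and capillary electrophoresis; bidirectional fit versus DMSO baseline, serving as background control.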

[8] = ATG_TCF_b_cat_CIS: Attagene CIS-FACTORIAL HepG2 Assay for human T-Cell-Factor with beta-catenin (TCF/b-cat) (AID 2282965); settings: HepG2 TCF/beta-catenin cis-reporter transcription, actives raise or lower the signal
How it was run: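 Endogenous TCF/LEF activity read as reporter transcript level via RT-PCR and capillary electrophoresis fluorescence in transfected HepG2, 24 h exposure; gain or loss of signal fitted against DMSO controls.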

[9] = ATG_TAL_CIS: Attagene CIS-FACTORIAL HepG2 Assay for human TAL Basal Promoter (AID 2282966); settings: HepG2 Attagene cis-factorial TAL promoter reporter; actives raise or lower the signal;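 further: background control endpoint measuring basal TAL promoter reporter mRNA not a specific factor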
How it was run: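 HepG2, transient MRTU transfection, 24 h compound exposure; RNA → oligo(dT) RT → PCR → 6-FAM primer extension → HpaI digest → CE fluorescence. Bidirectional curve fit vs DMSO. Background-control readout.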

[10] = ATG_TGFb_CIS: Attagene CIS-FACTORIAL HepG2 Assay for human Transforming Growth Factor (TGF) (AID 2282967); settings: HepG2 Attagene CIS TGFb reporter, mRNA transcription; actives raise or lower the signal
How it was run: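 HepG2 cells transiently transfected with cis-promoter-driven multiplexed reporter units; 24 h compound exposure. Reporter mRNA measured by RT-PCR, 6-FAM labeling, HpaI digestion and capillary electrophoresis; bidirectional fit versus DMSO baseline.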

[11] = ATG_VDRE_CIS: Attagene CIS-FACTORIAL HepG2 Assay for human Vitamin D Receptor Element (VDRE) (AID 2282968); settings: HepG2 VDRE cis-reporter transcription, actives raise or lower the signal
How it was run: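 Measures endogenous factor activity through cis-element-driven reporter transcripts in transiently transfected HepG2. Cells are treated 24 h; reporter mRNA is quantified by RT-PCR and capillary electrophoresis; fitting is bidirectional.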

[12] = molecular target: X-box-binding protein 1 (Homo sapiens) (UniProt P17861); assay: ATG_Xbp1_CIS: Attagene CIS-FACTORIAL HepG2 Assay for human X-box Binding Protein 1 (XBP1) (AID 2282972); settings: HepG2 XBP1 cis-element reporter, Attagene multiplex; actives raise or lower the signal
X-box-binding protein 1 (Homo sapiens), sequence (P17861 whole entry, looked up): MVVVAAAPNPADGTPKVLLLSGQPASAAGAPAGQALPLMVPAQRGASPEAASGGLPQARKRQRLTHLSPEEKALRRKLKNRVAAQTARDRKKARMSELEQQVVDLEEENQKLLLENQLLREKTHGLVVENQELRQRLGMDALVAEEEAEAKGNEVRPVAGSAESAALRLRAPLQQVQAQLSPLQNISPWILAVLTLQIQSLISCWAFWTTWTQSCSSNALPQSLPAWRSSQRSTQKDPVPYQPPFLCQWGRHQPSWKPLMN
How it was run: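 Human hepatoma HepG2, cis-element reporter system, 24 h treatment; mRNA quantified by RT-PCR/CE fluorescence; fit relative to DMSO.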

[13] = ATG_SREBP_CIS: Attagene CIS-FACTORIAL HepG2 Assay for human Sterol Regulatory Element Binding (SREBP) (AID 2282962); settings: HepG2 Attagene cis-factorial SREBP reporter, mRNA; actives raise or lower the signal
How it was run: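 Values derive from bidirectional curve fitting with DMSO as baseline. The underlying measurement is reporter mRNA from cis-element-regulated units in transiently transfected HepG2, quantified by RT-PCR and capillary electrophoresis after 24 h exposure.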

[14] = molecular target: Estrogen receptor (Homo sapiens) (UniProt P03372); assay: ATG_ERa_TRANS: Attagene TRANS-FACTORIAL HepG2 Assay for human Estrogen Receptor alpha (ERa) (AID 2282970; active means hit-call score of the fitted dose curve at least 0.9, where 1 is the maximum); settings: HepG2 Attagene TRANS ERa GAL4 reporter, mRNA
Estrogen receptor (Homo sapiens), sequence (P03372 whole entry, looked up, the tested form may be a part): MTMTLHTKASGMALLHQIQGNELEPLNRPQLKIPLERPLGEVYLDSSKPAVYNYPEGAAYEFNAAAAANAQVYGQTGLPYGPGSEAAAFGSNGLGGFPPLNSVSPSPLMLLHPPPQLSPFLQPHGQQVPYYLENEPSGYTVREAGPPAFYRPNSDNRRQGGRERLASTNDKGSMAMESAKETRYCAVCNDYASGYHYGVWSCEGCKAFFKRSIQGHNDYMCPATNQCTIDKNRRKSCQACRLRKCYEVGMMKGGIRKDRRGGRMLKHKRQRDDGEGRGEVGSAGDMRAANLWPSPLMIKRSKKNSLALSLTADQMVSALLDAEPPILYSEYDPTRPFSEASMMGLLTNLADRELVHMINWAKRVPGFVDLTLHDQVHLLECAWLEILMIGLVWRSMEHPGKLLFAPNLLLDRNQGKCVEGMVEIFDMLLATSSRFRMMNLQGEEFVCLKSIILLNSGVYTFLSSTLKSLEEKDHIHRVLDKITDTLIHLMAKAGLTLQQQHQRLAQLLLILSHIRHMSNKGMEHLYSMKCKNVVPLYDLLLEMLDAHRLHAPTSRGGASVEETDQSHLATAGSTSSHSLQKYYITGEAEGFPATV
How it was run: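 Reporter mRNA induction after 24 hours, detected by fluorescent RT-PCR and capillary electrophoresis, gives the read-out. Cells are HepG2 transiently transfected with GAL4-UAS reporter transcription units responding to chimeric NR-Gal4. Activity is taken as gain of signal over DMSO baseline.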

[15] = molecular target: Estrogen-related receptor gamma (Homo sapiens) (UniProt P62508); assay: ATG_ERRg_TRANS: Attagene TRANS-FACTORIAL HepG2 Assay for human Estrogen-Related Receptor gamma (ERRg) (AID 2282977; active means hit-call score of the fitted dose curve at least 0.9, where 1 is the maximum;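 further: hits increase reporter signal over DMSO so potencies reflect activators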); settings: HepG2 Attagene TRANS reporter, ERRg transactivation
Estrogen-related receptor gamma (Homo sapiens), sequence (P62508 whole entry, looked up, the tested form may be a part): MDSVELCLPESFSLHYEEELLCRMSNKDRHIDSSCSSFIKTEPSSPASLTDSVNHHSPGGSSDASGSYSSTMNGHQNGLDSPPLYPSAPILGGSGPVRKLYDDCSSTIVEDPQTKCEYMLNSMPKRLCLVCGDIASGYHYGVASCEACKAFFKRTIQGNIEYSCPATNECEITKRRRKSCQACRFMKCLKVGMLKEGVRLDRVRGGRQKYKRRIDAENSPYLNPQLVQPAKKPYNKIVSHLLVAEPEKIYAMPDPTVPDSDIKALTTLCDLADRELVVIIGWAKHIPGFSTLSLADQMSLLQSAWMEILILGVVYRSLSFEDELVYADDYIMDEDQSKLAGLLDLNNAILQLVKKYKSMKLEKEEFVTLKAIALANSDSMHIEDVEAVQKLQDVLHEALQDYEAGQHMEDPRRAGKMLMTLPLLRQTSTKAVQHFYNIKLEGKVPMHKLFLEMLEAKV
How it was run: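 Exogenous NR-Gal4 chimera activity was assessed in HepG2 cells bearing transfected GAL4-UAS reporters. After 24 h dosing, total RNA underwent RT-PCR, fluorescent primer extension and HpaI digestion before capillary electrophoresis, with gain of signal scored against DMSO.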

[16] = molecular target: Glucocorticoid receptor (Homo sapiens) (UniProt P04150); assay: ATG_GR_TRANS: Attagene TRANS-FACTORIAL HepG2 Assay for human Glucocorticoid Receptor (GR) (AID 2282978; active means hit-call score of the fitted dose curve at least 0.9, where 1 is the maximum;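 further: activators score as hits since higher reporter transcript over DMSO is fitted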); settings: HepG2 Attagene TRANS GR reporter, mRNA transcription
Glucocorticoid receptor (Homo sapiens), sequence (P04150 whole entry, looked up, the tested form may be a part): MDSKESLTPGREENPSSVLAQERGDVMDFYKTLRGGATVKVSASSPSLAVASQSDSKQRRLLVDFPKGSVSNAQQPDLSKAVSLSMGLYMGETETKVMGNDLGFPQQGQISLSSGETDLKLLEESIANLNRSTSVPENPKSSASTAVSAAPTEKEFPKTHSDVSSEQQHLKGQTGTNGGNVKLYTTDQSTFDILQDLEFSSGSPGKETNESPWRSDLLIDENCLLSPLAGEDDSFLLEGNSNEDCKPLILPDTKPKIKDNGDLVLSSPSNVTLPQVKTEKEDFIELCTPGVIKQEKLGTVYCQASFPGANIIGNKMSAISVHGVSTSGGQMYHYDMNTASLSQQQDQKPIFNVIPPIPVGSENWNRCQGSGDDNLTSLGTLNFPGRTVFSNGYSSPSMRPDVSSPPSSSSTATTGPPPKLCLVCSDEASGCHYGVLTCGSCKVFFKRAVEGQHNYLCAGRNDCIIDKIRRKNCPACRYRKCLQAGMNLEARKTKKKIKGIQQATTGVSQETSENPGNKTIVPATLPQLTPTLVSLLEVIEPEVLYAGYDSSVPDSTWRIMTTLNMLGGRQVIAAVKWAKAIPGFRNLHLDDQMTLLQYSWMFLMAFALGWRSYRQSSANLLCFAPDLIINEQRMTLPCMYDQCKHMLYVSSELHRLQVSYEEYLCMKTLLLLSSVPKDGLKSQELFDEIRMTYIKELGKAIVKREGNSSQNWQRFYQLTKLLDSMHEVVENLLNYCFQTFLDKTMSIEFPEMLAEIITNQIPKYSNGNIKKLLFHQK
How it was run: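 In this trans-factorial format, exogenous NR-GAL4 chimeric proteins in transfected HepG2 cells regulate GAL4-UAS reporter transcription. After 24 h treatment, reporter mRNA induction relative to DMSO is read by RT-PCR and capillary electrophoresis.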

[17] = ATG_GAL4_TRANS: Attagene TRANS-FACTORIAL HepG2 Assay for GAL4 (Internal Marker) (AID 2282976; active means hit-call score of the fitted dose curve at least 0.9, where 1 is the maximum); settings: HepG2 Attagene TRANS GAL4 internal marker reporter
How it was run: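 RT-PCR/capillary electrophoresis readout of reporter mRNA. HepG2, transient MRTU transfection (GAL4-UAS reporters), 24 h compound exposure. Background-control endpoint, positive direction vs DMSO baseline.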

[18] = ATG_M_19_TRANS: Attagene TRANS-FACTORIAL HepG2 Assay for M19 Transcription Factor (Internal Marker) (AID 2282974; active means hit-call score of the fitted dose curve at least 0.9, where 1 is the maximum); settings: HepG2 Attagene TRANS-FACTORIAL M19 internal marker reporter
How it was run: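 Cells: human HepG2, transiently transfected with multiplexed reporter transcription units. Exposure: 24 h. Detection: RT-PCR of reporter mRNA with capillary electrophoresis. Analysis: gain-of-signal vs DMSO.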

Measured: AC50

Cc1cc(=O)[nH]c(=S)[nH]1
inactive: [1] | [2] | [3] | [4] | [5] | [6] | [7] | [8] | [9] | [10] | [11] | [12]

CCCCCCCCCCCCCCCC
active: [2] 26.1 µM
inactive: [1] | [4] | [5] | [13] | [6] | [7] | [8] | [9] | [10] | [14] | [12] | [15]

Nc1nc(N)c2nc(CNc3ccc(C(=O)N[C@@H](CCC(=O)O)C(=O)O)cc3)cnc2n1
inactive: [1] | [2] | [3] | [4] | [5] | [6] | [7] | [9] | [10] | [11] | [14] | [12] | [15] | [16]
active: [8] 116 µM

Oc1ccc2ccccc2c1N=Nc1ccccc1
active: [2] 7.05 µM | [3] 2 µM | [10] 100 µM | [14] 2.86 µM
inactive: [1] | [4] | [5] | [6] | [7] | [8] | [9] | [12]

CC1=C(/C=C/C(C)=C/C=C/C(C)=C/CO)C(C)(C)CCC1
inactive: [4] | [5] | [6] | [7] | [9] | [10] | [12] | [17]
active: [1] 49.1 µM | [2] 0.464 µM | [3] 27.9 µM | [8] 25.9 µM | [11] 1.85 µM | [14] 4.28 µM

CCCCCCCCCCCC(=O)OC
inactive: [1] | [2] | [3] | [4] | [5] | [6] | [7] | [8] | [9] | [10] | [11] | [14] | [12] | [18] | [17] | [16]

Cc1c(C(=O)O)c(O)cc2c1C(=O)c1c(O)c([C@@H]3O[C@H](CO)[C@@H](O)[C@H](O)[C@H]3O)c(O)c(O)c1C2=O
inactive: [1] | [3] | [4] | [5] | [6] | [7] | [8] | [9] | [10] | [11] | [14] | [12] | [18] | [16]
active: [2] 53.9 µM

CC=Cc1ccc(O)c(OC)c1
active: [2] 26.1 µM
inactive: [1] | [3] | [4] | [5] | [6] | [7] | [8] | [9] | [10] | [14] | [12] | [17]

O=c1c(O)c(-c2ccc(O)c(O)c2)oc2cc(O)cc(O)c12
active: [2] 76.2 µM | [14] 14.9 µM
inactive: [1] | [3] | [4] | [5] | [6] | [7] | [8] | [9] | [10] | [11] | [12] | [18]

Cc1cccc(C)c1O
active: [14] 31.9 µM
inactive: [1] | [2] | [3] | [4] | [5] | [6] | [7] | [8] | [9] | [10] | [11] | [12] | [18] | [17] | [15]

COC(=O)c1ccc(O)cc1
inactive: [1] | [2] | [4] | [5] | [6] | [7] | [8] | [9] | [10] | [11] | [12]
active: [14] 63.8 µM

CNC(=O)[C@H]1O[C@@H](n2cnc3c(NCc4cc(Cl)ccc4OCc4cc(C)no4)ncnc32)[C@H](O)[C@@H]1N
inactive: [1] | [2] | [3] | [4] | [5] | [6] | [7] | [8] | [9] | [10] | [11] | [12] | [17]
